The source made the active and inactive calls.
What was measured:
[1] = compound effects on lung adenocarcinoma cell viability – A549, calcein-AM fluorescence, 48 h, basal, profiling panel (AID 1162); settings: higher = more signal; also: test concentration not given here
[2] = compound effects on differentiated 3T3-L1 adipocyte viability – cell-based, 3T3-L1 adipocytes, calcein-AM fluorescence, 48 h, basal, profiling panel (AID 1163); settings: 3T3-L1 adipocytes viability, higher = more signal; also: test concentration not given here
[3] = compound effects on hepatocellular carcinoma cell viability – HepG2, calcein-AM fluorescence, 48 h, basal, profiling panel (AID 1164); settings: higher = more signal; also: test concentration not given here
[4] = compound effects on multiple myeloma cell viability – MM1S, calcein-AM fluorescence, 48 h, basal, profiling panel (AID 1165); settings: higher = more signal;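 also: viability of MM1S multiple myeloma cells under basal unstimulated conditions; test concentration not given here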
[5] = calcein-AM signal in unstimulated myeloma cells – cell-based, calcein-AM fluorescence, 48 h, PK04 Diversity Set, profiling panel (AID 1166); settings: RPMI8226 myeloma viability, higher = more signal;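 also: cells grown under basal conditions without added stimulus; test concentration not given here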
[6] = JC-1 mitochondrial signal, unstimulated HepG2 cells – cell-based, JC-1 fluorescence, 24 h, 100 nL compound, profiling panel (AID 1167); settings: HepG2 mitochondrial potential, higher = more signal; also: test concentration not given here
[7] = JC-1 mitochondrial signal, unstimulated adipocytes – cell-based, JC-1 fluorescence, 3T3-L1 adipocytes, 24 h, 100 nL compound, profiling panel (AID 1168); settings: JC-1 mitochondrial fluorescence, higher = more signal, called active from +8 up or from −8 down; also: test concentration not given here
[8] = JC-1 mitochondrial signal, unstimulated myeloma cells – cell-based, JC-1 fluorescence, RPMI8226, 24 h, 100 nL compound, profiling panel (AID 1169); settings: JC-1 mitochondrial potential fluorescence, higher = more signal; also: test concentration not given here
[9] = JC-1 mitochondrial signal, unstimulated MM1S myeloma – cell-based, JC-1 fluorescence, 24 h, 100 nL compound, profiling panel (AID 1170); settings: MM1S mitochondrial potential, higher = more signal; also: test concentration not given here
[10] = resazurin metabolic signal in A549 cells – cell-based, resazurin fluorescence, 24 h, PK04 Diversity Set, profiling panel (AID 1171); settings: A549 viability, higher = more signal, called active from +8 up or from −8 down; also: test concentration not given here
[11] = resazurin metabolic signal in HepG2 cells – cell-based, resazurin fluorescence, 24 h, PK04 Diversity Set, profiling panel (AID 1172); settings: HepG2 viability, higher = more signal; also: test concentration not given here
[12] = budding yeast growth changes without added modifier – OD600, strain BY4716, 24 h, basal condition, primary screen (AID 1173); settings: S. cerevisiae BY4716 growth, OD600, 24 h; higher = more signal, called active from +8 up or from −8 down
[13] = viability profiling in MM1S myeloma cells – cell-based, resazurin fluorescence, basal, 24 h, PK04 Diversity Set, profiling panel (AID 1174); settings: higher = more signal, called active from +8 up or from −8 down; also: test concentration not given here
[14] = biological target: Dihydroorotate dehydrogenase (quinone), mitochondrial (Plasmodium falciparum (isolate 3D7)) (UniProt Q08210); test: inhibition of P. falciparum DHODH – biochemical, C-terminal His tag, absorbance 600 nm, primary screen (AID 1175); settings: PfDHODH enzyme, DCIP absorbance 600 nm; higher = more signal, called active from +8 up or from −8 down;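 also: recombinant parasite enzyme with a five histidine tag at its C terminus; test concentration not given here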
Dihydroorotate dehydrogenase (quinone), mitochondrial (Plasmodium falciparum (isolate 3D7)), sequence (Q08210 whole entry, looked up): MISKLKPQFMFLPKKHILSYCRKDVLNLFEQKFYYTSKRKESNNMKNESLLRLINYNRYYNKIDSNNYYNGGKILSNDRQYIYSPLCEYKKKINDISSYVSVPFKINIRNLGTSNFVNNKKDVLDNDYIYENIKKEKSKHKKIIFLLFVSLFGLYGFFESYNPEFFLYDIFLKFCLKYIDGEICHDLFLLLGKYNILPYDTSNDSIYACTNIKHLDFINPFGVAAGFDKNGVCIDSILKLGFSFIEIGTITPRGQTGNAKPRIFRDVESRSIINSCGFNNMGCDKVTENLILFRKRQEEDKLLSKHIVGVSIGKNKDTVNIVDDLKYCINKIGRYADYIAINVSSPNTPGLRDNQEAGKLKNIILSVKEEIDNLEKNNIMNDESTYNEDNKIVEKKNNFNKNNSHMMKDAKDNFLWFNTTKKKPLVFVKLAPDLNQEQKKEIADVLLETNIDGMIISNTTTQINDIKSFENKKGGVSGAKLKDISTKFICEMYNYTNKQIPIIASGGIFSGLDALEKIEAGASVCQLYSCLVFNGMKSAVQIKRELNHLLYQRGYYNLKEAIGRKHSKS

[15] = growth modulation of vineyard yeast isolate – strain RM11-1a, OD600, basal, 24 h, primary screen (AID 1177);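 also: cultures grown under basal conditions with no added stressor; test concentration not given here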; settings: S. cerevisiae RM11-1a growth, OD600, 24 h; higher = more signal, called active from +8 up or from −8 down
[16] = growth of efflux-deficient E. coli DRC39 – strain DRC39, OD650, 24 h, E. coli filamentation inducers, primary screen (AID 1178);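 also: growth measured as culture turbidity by optical density at 650 nm; test concentration not given here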; settings: E. coli DRC39 acrAB, higher = more signal, called active from +8 up or from −8 down
[17] = growth of efflux-deficient E. coli DRC39 – strain DRC39, OD650, 48 h, E. coli filamentation inducers, primary screen (AID 1179);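 also: screen aims at cell division blockers that make cells filament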; settings: E. coli DRC39 delta-acrAB growth, higher = more signal, called active from +8 up or from −8 down
[18] = viability profiling in RPMI8226 myeloma cells – cell-based, resazurin fluorescence, basal, 24 h, PK04 Diversity Set, profiling panel (AID 1180); settings: higher = more signal;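 also: RPMI8826 multiple myeloma cell line at 5000 cells per well; test concentration not given here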
[19] = biological target: E3 ubiquitin-protein ligase XIAP (Homo sapiens) (UniProt P98170); test: small molecules binding XIAP protein – biophysical, small-molecule microarray, fluorescence 635 nm, primary screen (AID 1181); settings: higher = more signal;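 also: score merges 667 nm emission and signal to noise over triplicate slides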
E3 ubiquitin-protein ligase XIAP (Homo sapiens), sequence (P98170 whole entry, looked up): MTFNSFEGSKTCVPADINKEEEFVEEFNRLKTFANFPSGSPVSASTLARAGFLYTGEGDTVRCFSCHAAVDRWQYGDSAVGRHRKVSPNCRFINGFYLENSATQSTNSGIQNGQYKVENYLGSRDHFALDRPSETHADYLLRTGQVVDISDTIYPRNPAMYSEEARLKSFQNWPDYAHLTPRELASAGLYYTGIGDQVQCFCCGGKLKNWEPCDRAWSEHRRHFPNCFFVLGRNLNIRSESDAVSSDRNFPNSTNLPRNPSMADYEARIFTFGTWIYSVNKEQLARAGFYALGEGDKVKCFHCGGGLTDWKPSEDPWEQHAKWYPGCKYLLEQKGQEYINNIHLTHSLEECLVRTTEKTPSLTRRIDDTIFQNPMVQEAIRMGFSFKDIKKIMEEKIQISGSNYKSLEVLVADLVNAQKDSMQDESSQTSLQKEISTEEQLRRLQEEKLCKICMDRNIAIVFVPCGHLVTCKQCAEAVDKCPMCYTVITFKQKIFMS

| SMILES | z-score [1] | z-score [2] | z-score [3] | z-score [4] | z-score [5] | z-score [6] | z-score [7] | z-score [8] | z-score [9] | z-score [10] | z-score [11] | z-score [12] | z-score [13] | composite z-score [14] | z-score [15] | z-score [16] | z-score [17] | z-score [18] | composite z-score [19] |
| --- | --- | --- | --- | --- | --- | --- | --- | --- | --- | --- | --- | --- | --- | --- | --- | --- | --- | --- | --- |
| CO[C@H]1COC(=O)CC=C[C@H](C)[C@@H](OC)COC(=O)[C@H](Cc2ccccc2)NC(=O)CC=C[C@@H]1C | 0.0767 | 1.57 | 0.219 | 0.196 | 0.988 | 0.566 | 0.746 (inactive) | -0.0213 | 1.14 | 0.345 (inactive) | 1.26 | -0.562 (inactive) | 1 (inactive) | 1.09 (inactive) | 0.33 (inactive) | 0.424 (inactive) | -1.39 (inactive) | 0.452 | -0.031 |
| COC(=O)C1=C(C)N(Cc2ccccc2)c2c(C(=O)OC)c(C(=O)OC)c(C(=O)OC)c(=O)n2[C@@H]1c1ccccc1 | 0.943 | 0.338 | 0.244 | 0.24 | 0.327 | 1.12 | 0.633 (inactive) | -0.281 | -0.0899 | 0.524 (inactive) | 1.23 | -1.71 (inactive) | -0.364 (inactive) | 0.295 (inactive) | -1.05 (inactive) | -0.0311 (inactive) | 0.0198 (inactive) | 0.512 | -0.0841 |
| CC(=O)Nc1ccc([C@H]2[C@H](C)CC[C@H]3C(=O)N4[C@@H](CC[C@@H](C)[C@@H]4c4ccc(NC(C)=O)cc4)C(=O)N32)cc1 | 1.04 | 1.1 | 0.277 | -0.715 | -0.439 | -1.16 | -0.183 (inactive) | -0.365 | -0.559 | 0.553 (inactive) | 1.23 | -1.08 (inactive) | -0.269 (inactive) | 0.124 (inactive) | 0.897 (inactive) | 1.22 (inactive) | 0.141 (inactive) | 0.868 | -0.0204 |
| COCCOC(=O)N1C(=O)[C@@]2(c3cc(C#CCNC(N)=O)ccc31)[C@H](c1ccc(OCCO)cc1)N1[C@H](c3ccccc3)[C@H](c3ccccc3)OC(=O)[C@H]1[C@@H]2C(=O)Nc1nc2ccccc2s1 | 0.556 | 1.49 | -0.801 | -0.139 | -0.138 | -3.18 | 2.96 (inactive) | -0.964 | -1.56 | 0.708 (inactive) | -0.265 | 0.846 (inactive) | 1.48 (inactive) | 0.665 (inactive) | 2.46 (inactive) | 0.24 (inactive) | 0.782 (inactive) | 1.3 | 0.0472 |
| C=C(/C(=C/C[C@@H](OC(=O)c1ccncc1)c1ccc(CO)o1)c1cnc2ccccc2c1)C(C)C | 0.755 | 1.61 | -0.993 | -1.24 | 0.13 | -0.75 | 0.03 (inactive) | 0.0616 | 0.627 | 0.382 (inactive) | 0.0389 | -2.58 (inactive) | 0.558 (inactive) | -6.53 (inactive) | -0.475 (inactive) | 1.4 (inactive) | 0.811 (inactive) | 1.17 | 0.374 |
| COc1cc2c(cc1OC)CN(C(=O)[C@@H]1[C@H]3C(=O)O[C@H](c4ccccc4)[C@H](c4ccccc4)N3[C@H](c3ccccc3OCCO)[C@@]13C(=O)Nc1ccccc13)CC2 | -0.225 | 1.85 | -0.174 | -0.998 | -0.622 | 0.648 | 3.09 (inactive) | -0.509 | 0.0343 | 0.872 (inactive) | 0.193 | 1.34 (inactive) | 0.255 (inactive) | -0.495 (inactive) | 3.1 (inactive) | 0.392 (inactive) | 0.952 (inactive) | 0.105 | -0.127 |
| CC(=O)NCCCC[C@@H]1NC(=O)[C@@H]2C[C@H](C(=O)NCCCCCNC(=O)CS)[C@H](c3ccc(O)cc3)N2C1=O | 1.69 | 0.349 | -0.0748 | 0.372 | 1.33 | 1.36 | 0.985 (inactive) | -0.418 | -0.559 | 1.46 (inactive) | 1.25 | -0.774 (inactive) | 1.19 (inactive) | -0.961 (inactive) | -3.21 (inactive) | 2.5 (inactive) | 2.03 (inactive) | 0.833 | -0.131 |
| C=C(COC)/C(=C/C[C@H](OC(C)=O)c1ccc(OCCO)cc1)c1cnc2ccccc2c1 | 0.373 | 1.18 | -0.141 | -1.53 | 1.07 | 2.07 | 1.2 (inactive) | 0.23 | 0.278 | 0.715 (inactive) | 0.807 | -0.229 (inactive) | 1.03 (inactive) | -2.82 (inactive) | 1.65 (inactive) | 1.2 (inactive) | 0.805 (inactive) | 1.03 | -0.102 |
| CO[C@H]1COC(=O)[C@@H](OCc2ccccc2)C=C[C@H](C)[C@@H](OC)COC(=O)[C@H](OCc2ccccc2)C=C[C@@H]1C | 0.665 | 1.21 | 1.45 | 0.301 | 0.0913 | 1.6 | 0.382 (inactive) | -0.262 | 2.82 | 1.76 (inactive) | 1.12 | -2.2 (inactive) | 1.6 (inactive) | -1.11 (inactive) | -3.47 (inactive) | 0.422 (inactive) | -0.97 (inactive) | 0.193 | -0.148 |
| CC(C)N1CC=CC23O[C@@H]4/C=C\CCCOC(=O)C4[C@H]2C(=O)N(CCCCCO)[C@@H]3C1=O (stereo not given in full) | 0.196 | 1.24 | 0.791 | 1.64 | 0.0268 | 0.446 | 1.31 (inactive) | -0.197 | 0.599 | 0.929 (inactive) | 0.46 | -1.08 (inactive) | 1.35 (inactive) | 0.623 (inactive) | -0.354 (inactive) | 1.26 (inactive) | 1.29 (inactive) | 1.13 | 0.973 |
